In the library only some 7.9% were active in any assay of this set; here they are far more common.
HCMV inh: blocks human cytomegalovirus replication; HFF cells, HCMV-luciferase reporter, 72 h; hits give low values; activity change, negative = inhibition, % at 57.5 µM; actives 4.5% (n = 410,000); in the data active = activity change below about -60%; inconclusive = no clear call, values can overlap the other calls; inactive = above about -39%
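HFF cells seeded 16 h at 37C, treated with compounds, infected with luciferase-reporter HCMV at MOI 1 PFU/cell; luciferase read at 72 h post infection, normalized to buffer-only and Salinomycin controls.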
LASV entry inh: Lassa virus entry inhibition; Lassa virus pseudotype entry inhibition, cell reporter; Potency, µM (top dose mostly 37.9 µM), for inactives: at the highest dose activity change, negative = inhibition, most hits filed as inhibitors; actives 1.2% (n = 300,000); calls by dose curve; tested in HEK293 cells; also: potency is read from the fitted curve at half-maximal effect; nearly all actives have a fitted effect of over 50% in size
Marburg entry inh: blocks Marburg virus binding to or entry into cells | Marburg virus pseudotyped entry inhibition, cell reporter | Potency, µM (top dose mostly 37.8 µM), without a hit: at the highest dose activity change, negative = inhibition, hits mostly inhibitors | actives 1.8% (n = 300,000) | AID 540276; calls by dose curve; tested in HEK293 cells; also: potency is read from the fitted curve at half-maximal effect
HCV inhibitor: blocks hepatitis C virus; Huh7.5.1 HCVcc-Cre infection, luciferase reporter, 44 h; Potency, µM (doses to about 41.8 µM), for inactives: top-dose activity change, negative = inhibition, actives largely listed as inhibitors; actives 3.4% (n = 340,000); active = well fitted inhibition curve with a large enough effect; inconclusive = small, poorly fitted or top-dose-only effect, or another doubt; inactive = no such curve, though single readings can be large or run the other way; also: potency is read from the fitted curve at half-maximal effect
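Infectious HCV cell culture screen: compound-treated cells (1,000/well, pre-plated 4 h) are infected with HCVcc-Cre at roughly 0.5 moi and grown 44 h. Infection is quantified by luciferase signal after 15 min substrate incubation at room temperature.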
FMDV antiviral: blocks foot and mouth disease virus; actives 1.2% (n = 410,000); Potency, µM (series often up to 57.9 µM), without a hit: at the highest dose activity change, negative = inhibition, hits mostly inhibitors; AID 1159524; FMDV antiviral cell-based qHTS; calls by dose curve; tested in HEK293T cells; also: read-out not given here; potency is read from the fitted curve at half-maximal effect; nearly all actives have a fitted effect of over 45% in size
Starred values were filed as active, the others as inactive; ? = inconclusive; / = not tested or not shown; [ ] = remark or other dose. % is scaled to controls: 0 for no effect and ±100 for the full control effect.

SMILES	HCMV inh	LASV entry inh	Marburg entry inh	HCV inhibitor	FMDV antiviral
COc1cccc([C@H]2/C(=C(\O)c3ccc(C)cc3)C(=O)C(=O)N2Cc2ccco2)c1	/	/	20.6%[46.1 µM]	/	/
O=C(O)CC1(CC(=O)Nc2cccc(C(=O)O)c2)CCCC1	-101.8*	/	/	1.3%	3.5%
COc1ccc(/C=C2\SC(=S)N(CCC(=O)N3CCOCC3)C2=O)cc1	-10.8	15.8%	-21.4%	-27.0%	26.9%
COc1cc(OC)cc(-c2cc3c(Nc4cccc(S(C)(=O)=O)c4)nccc3n2C)c1	-13.9	/	/	/	/
O=C(Cc1ccc(NC(=O)C2CCCN(C(=O)C3CCC3)C2)cc1)Nc1ccc(C(=O)N2CCOCC2)cc1 (centres undefined)	41.1	/	/	-7.5%[8.37 µM]	-0.4%
COc1ccccc1CNCC(=O)Nc1cc(S(=O)(=O)N2CCCCC2)ccc1C	19.6	?	-29.3%	?	?
COc1cccc(-c2nc(C(=O)NCCCN3CCOCC3)cc3c2[nH]c2ccccc23)c1	-74.3*	/	/	11.2µM*	-28.3%
COc1ccc(OC)c(NC(=O)NCc2ccc(F)cc2)c1	-20.5	0.4%	?	?	6.6%
Cc1ccc(S(=O)(=O)N2CCOC2CNC(=O)C(=O)NCc2ccc3c(c2)OCO3)cc1 (centres undefined)	-6.7	?	6.7%[46.1 µM]	?	-18.4%
Cc1ccccc1-c1cc2nc(C)c(Cl)c(=O)n2[nH]1	-29.8	?	12.6µM*	11.3%	40.9%
COc1ccc(OCc2nc3c4c(ncn3n2)-c2ccccc2CC42CCCC2)cc1	?	-4.3%	?	?	?
CCOC(=O)c1c(C)oc2nc(C)nc(NCC3CCN(Cc4ccccc4C)CC3)c12	-103.7*	17.2%[46.1 µM]	/	/	-8.6%
CC(=O)Nc1sc2c(c1C(c1ccccc1)N1CCOCC1)CCCC2 (centres undefined)	-28.3	19.6%	7.2%	35.8%	?
C/C(CC(=O)Nc1ccccc1C#N)=N\NC(=O)c1ccncc1	?	-20.6%	-2.8%[46.1 µM]	12.5%	-3.6%
CC(C)(C)c1ccc(Cn2c(=N)n(CC(O)c3ccco3)c3ccccc32)cc1 (centres undefined)	/	-27.0%	11.2µM*	10µM*	20µM*
CC(=O)c1cccc(Nc2nc(-c3ccccc3)nc3ccccc23)c1	-30.7	-25.1%	-28.0%	10µM*	?
O=C(NC(=S)NNC(=O)[C@H]1C[C@@H]1c1ccccc1)c1ccc(F)cc1	8.5	/	/	-29.5%	-19.5%
O=C(Nc1ccc(Oc2cccc(C(F)(F)F)c2)nc1)c1ccco1	-71.9*	-19.9%	?	10µM*	?
Cc1ccc2[nH]c(CSc3nnc(NC(=O)c4ccccc4C)s3)cc(=O)c2c1	-73.7*	2.3%[46.1 µM]	/	/	?
Cc1c(C(=O)NCC2(N3CCOCC3)CCCCCC2)cnn1-c1nccc(-c2ccccc2F)n1	/	/	/	/	-23.9%
C/C(=N\NC(=O)c1cc(C)nc2ccccc12)c1ccccn1	-114.1*	/	/	2.82µM*	-26.4%
Cc1cc(C)cc(Oc2ccc(N)cc2)c1	32.4	?	-13.4%	2µM*	8.1%
COc1cccc(CN2CCCC(c3nc(-c4ccncc4)ncc3-c3ccccc3)C2)c1O (centres undefined)	/	/	/	/	-25.8%
Cc1c(/C(O)=C2\C(=O)C(=O)N(CCN3CCOCC3)[C@H]2c2cccnc2)cnn1-c1ccccc1	/	/	0.0%	/	/
CCOc1ccc(NC(=O)Cn2cc(C(=O)c3ccc(CC)cc3)c(=O)c3cc(OC)c(OC)cc32)cc1	1.9	14.6%[46.1 µM]	-2.4%[46.1 µM]	/	-22.7%
CCOC(=O)c1c(C)n(-c2ccc(C)cc2)c2ccc(OCC(O)CNCCCO)cc12 (centres undefined)	-75.3*	?	?	?	-26.8%
O=C(CCC(=O)N1CCSc2ccccc21)NCc1ccccc1Cl	-61.9*	/	-16.2%[46.1 µM]	/	-13.6%
CCn1c(C)c(C)c2cc(C(=O)Nc3cccc(Cl)c3)ccc21	21.9	-21.3%	?	2µM*	1.2%
CCc1cc(CC)c(/C=N/NC(N)=O)c(CC)c1	-23.5	/	/	11.2µM*	-14.3%
Cc1nnc(C)n1/N=C/c1ccc(O)cc1	-1.9	9.7%	1.6%	11.3%	-11.0%

Compound activity as filed in PubChem BioAssay.
